According to PubChem BioAssay (NCI):
This is part of a sample that, as a whole, favours compounds with a hit. Of some 79,000 tested, about 15% had one in any assay. No stated cut-off is given here; in the data, active means growth inhibition above about 70%; inactive means the rest.

How the values were obtained:
[1] = NCI Yeast Anticancer Drug Screen. Data for the rad50 strain (AID 155);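 further: 0% = growth of vehicle-only cultures of the same strain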; details: S. cerevisiae rad50 strain growth inhibition; at 50.0 µM; active compounds read high
Procedure, shortened: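 Vehicle-treated cultures provide the reference for the growth inhibition reported for compound-exposed, repair-deficient yeast.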

[2] = NCI Yeast Anticancer Drug Screen. Data for the mec2-1 strain (AID 157); details: S. cerevisiae mec2-1 strain, at 50.0 µM, active compounds read high
Procedure, shortened: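 Each compound was tested on mec2-1 yeast, a strain altered in DNA damage repair or cell cycle control. Growth inhibition is reported relative to vehicle.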

[3] = NCI Yeast Anticancer Drug Screen. Data for the sgs1 mgt1 strain (AID 161);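 further: 0% = growth of cultures given vehicle only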; details: S. cerevisiae sgs1 mgt1 strain, at 50.0 µM, active compounds read high
Procedure, shortened: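 Mutant yeast exposed to compound; growth scored against vehicle-only wells.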

[4] = NCI Yeast Anticancer Drug Screen. Data for the cln2 rad14 strain (AID 165);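 further: 0% = growth equal to vehicle treated cultures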; details: S. cerevisiae cln2 rad14 strain, at 50.0 µM, active compounds read high
Procedure, shortened: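 Test compounds were added to cln2 rad14 yeast cultures; inhibition of growth was then determined by comparison with vehicle treatment.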

[5] = NCI Yeast Anticancer Drug Screen. Data for the bub3 strain (AID 167); details: S. cerevisiae bub3 mutant strain, at 50.0 µM, active compounds read high
Procedure, shortened: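 Mutant yeast screening strain plus compound; vehicle-treated cultures serve as the 0% inhibition reference.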

[6] = NCI Yeast Anticancer Drug Screen. Data for the mlh1 rad18 strain (AID 175); details: S. cerevisiae mlh1 rad18 strain growth inhibition; at 50.0 µM; active compounds read high
Procedure, shortened: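 Inhibition values reflect reduced growth of mutant yeast versus vehicle-treated controls following compound exposure; the mutations affect DNA damage repair.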

Measured: growth inhibition

CC1CN=C(Nc2ccc(F)cc2F)S1 (stereo not given)
inactive: [1] -9.1% | [2] -8.6% | [3] -65.7% | [4] -24.4% | [5] 12.5% | [6] -36.6%

O=S(=O)(F)c1ccccc1
inactive: [1] 35.8% | [2] -0.6% | [3] -11.4% | [4] -59.8% | [5] 2.1% | [6] 6.85%

COC(=O)C1C(O)CC2CCC1[N+]2(C)C (stereo not given)
inactive: [1] 3.3% | [2] 5.8% | [3] 12.4% | [4] 2.05% | [5] 36.9% | [6] -6.8%

COCCOC(=O)NCP(Cl)(CNC(=O)OCCOC)(CNC(=O)OCCOC)CNC(=O)OCCOC
inactive: [1] -11.6% | [2] -4.85% | [3] -29.8% | [4] -19.7% | [5] -1.75% | [6] -5.75%

CC(=O)O[C@H]1CC[C@]2(C)C3=C([C@@H](OO)C[C@H]2C1(C)C)[C@]1(C)CC[C@H]([C@H](C)CCCC(C)C)[C@@]1(C)CC3
inactive: [1] 13.1% | [2] 4.4% | [3] 14.7% | [4] 20.9% | [5] 8.45% | [6] 25.3%

CN(C)c1ccc(NP(=O)(Nc2ccc(N(C)C)cc2)N(CCCl)CCCl)cc1
inactive: [1] 24.2% | [2] 2.1% | [3] 11% | [4] 5.8% | [5] 12.2% | [6] 7.6%

NC(Cc1ccc(O)c(O)c1)c1ccccc1 (stereo not given)
inactive: [1] -12.1% | [2] 4.2% | [3] -2.55% | [4] -25.8% | [5] -7.75% | [6] -22.6%

N#CC1OC1c1cccnc1 (stereo not given)
inactive: [1] 3.9% | [2] -1.45% | [3] -4.45% | [4] 20.6% | [5] 29.3% | [6] -16.1%

CCOC(=N)CC(O)C(Cl)(Cl)Cl (stereo not given)
inactive: [1] -2.05% | [2] 1.7% | [3] -10.1% | [4] -47.2% | [5] 22% | [6] -6.25%

NC1CC=C(COC(=O)C(O)(c2ccccc2)C2CC2)CC1 (stereo not given)
inactive: [1] -12.9% | [2] -14.7% | [3] -23.6% | [4] 3.65% | [5] -7.4% | [6] -31.4%

c1cc2n[se]nc2cc1-c1ccc2n[se]nc2c1
inactive: [1] 26.7% | [2] -11.8% | [3] -7.85% | [4] -40.2% | [5] -9.55% | [6] -17.4%

NC(=O)CCC(N)C(=O)O.[Cl-].[Cl-].[Cl-].[Cl-].[Pt+2] (stereo not given)
inactive: [1] -1.4% | [2] -3.35% | [3] -9.1% | [4] 23.9% | [5] 8.1% | [6] 13%

CCC(C)C(=O)OC1CC2(C)C(c3ccoc3)OC(=O)CC23OC2(C)OC34C(OC(=O)C(C)C)C3(O)C(OC(=O)C5(C)OC5C)C5(C)CC3(O)C(C)(C5CC(=O)OC)C14O2 (stereo not given)
inactive: [1] 24.4% | [2] 19.1% | [3] 9.3% | [4] 26.9% | [5] 13.1% | [6] -24.3%

c1ccc(N=PNc2ccccc2)cc1 (stereo not given)
inactive: [1] -4.7% | [2] -6.25% | [3] -9.5% | [4] -51.6% | [5] 23% | [6] -13.3%

CN(C)C(=O)Sc1cc(Cl)c(S(=O)(=O)F)cc1Cl
inactive: [1] 9.45% | [2] 6.8% | [3] 10.7% | [4] 8.9% | [5] 3.35% | [6] 14.9%

CC(C)(C)NCC(COc1ccc([N+](=O)[O-])cc1)OP(c1ccccc1)c1ccccc1 (stereo not given)
inactive: [1] 15.7% | [2] 6.25% | [3] 2.25% | [4] 23.6% | [5] 14.8% | [6] 21.3%

CN1CCN(c2cc3nsnc3c3nsnc23)CC1
inactive: [1] 0.3% | [2] -7.3% | [3] -15.1% | [4] 8.6% | [5] -12.7% | [6] 18.1%

NC1=NC(N)=N1
inactive: [1] 1.95% | [2] 16.6% | [3] -6.2% | [4] -1.25% | [5] 14.2% | [6] -13.2%

C=C(C(=C)P(=S)(C(C)C)C(C)C)P(=S)(C(C)C)C(C)C
inactive: [1] -8.65% | [2] -10.6% | [3] 4.75% | [4] 24.1% | [5] -7% | [6] -3.45%

CCCCCCCBr
inactive: [1] -21.5% | [2] 9% | [3] 3.1% | [4] 0.6% | [5] -5.45% | [6] 15.3%
